Source: PubChem BioAssay AID1159580 (chemical genetic matrix, 2015)
In all, about 5,500 compounds went through this assay and about 2,000 (36%) were called active. Inconclusive results (about 18%) are left out. Cut-off read from the data, not from the text of the source: active = normalized growth mostly below about 0.91 (no sharp cut-off); inconclusive = no clear call, values can overlap the other calls; inactive = mostly above about 0.92. The list shows a part of the results.

Experiment: chemical genetic growth profiling, strain panel (AID 1159580);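 note: tested at 20 µM; growth read once vehicle control cultures reached saturation at 30 °C; 1 = growth at the plate median or of vehicle wells; lower values mean less growth of the strain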
Details: growth OD

Measured: normalized growth

CC1(C)C(O)CC(O)C2(C)C1CC(O)C1(C)C2CCC2(C)C(c3ccoc3)OC(=O)C3OC321 (stereo not drawn)
inactive: S. cerevisiae deletion strains, locus YAL021C, strain ccr4, stronger effect = lower value 0.989 | S. cerevisiae deletion strains, locus YAL026C, strain drs2, stronger effect = lower value 0.983 | S. cerevisiae deletion strains, locus YAL030W, strain snc1, stronger effect = lower value 0.998 | S. cerevisiae deletion strains, locus YBL061C, strain skt5, stronger effect = lower value 1.01 | S. cerevisiae deletion strains, locus YBR009C, strain hhf1, stronger effect = lower value 0.999 | S. cerevisiae deletion strains, locus YBR021W, strain FUR4, stronger effect = lower value 0.974 | S. cerevisiae deletion strains, locus YBR023C, strain chs3, stronger effect = lower value 0.997 | S. cerevisiae deletion strains, locus YBR171W, strain sec66, stronger effect = lower value 0.988 | S. cerevisiae deletion strains, locus YBR229C, strain ROT2, stronger effect = lower value 1.01 | S. cerevisiae deletion strains, locus YBR231C, strain swc5, stronger effect = lower value 0.999 | S. cerevisiae deletion strains, locus YBR279W, strain paf1, stronger effect = lower value 0.992 | S. cerevisiae deletion strains, locus YCL011C, strain gbp2, stronger effect = lower value 0.976 | S. cerevisiae deletion strains, locus YCL016C, strain dcc1, stronger effect = lower value 0.985 | S. cerevisiae deletion strains, locus YCL029C, strain bik1, stronger effect = lower value 1.01 | S. cerevisiae deletion strains, locus YCL061C, strain MRC1, stronger effect = lower value 1.01 | S. cerevisiae deletion strains, locus YCL069W, strain vba3, stronger effect = lower value 1 | S. cerevisiae deletion strains, locus YCR088W, strain abp1, stronger effect = lower value 0.988 | S. cerevisiae deletion strains, locus YDL005C, strain med2, stronger effect = lower value 0.974 | S. cerevisiae deletion strains, locus YDL035C, strain GPR1, stronger effect = lower value 1.02 | S. cerevisiae deletion strains, locus YDL040C, strain nat1, stronger effect = lower value 0.991 | S. cerevisiae deletion strains, locus YDL074C, strain BRE1, stronger effect = lower value 0.998 | S. cerevisiae deletion strains, locus YDL101C, strain DUN1, stronger effect = lower value 1.02 | S. cerevisiae deletion strains, locus YDL185W, strain tfp1, stronger effect = lower value 1.03 | S. cerevisiae deletion strains, locus YDL192W, strain arf1, stronger effect = lower value 1.02 | S. cerevisiae deletion strains, locus YDR001C, strain nth1, stronger effect = lower value 0.994 | S. cerevisiae deletion strains, locus YDR069C, strain doa4, stronger effect = lower value 0.98 | S. cerevisiae deletion strains, locus YDR101C, strain arx1, stronger effect = lower value 1.01 | S. cerevisiae deletion strains, locus YDR137W, strain rgp1, stronger effect = lower value 0.988 | S. cerevisiae deletion strains, locus YDR150W, strain NUM1, stronger effect = lower value 0.998 | S. cerevisiae deletion strains, locus YDR159W, strain sac3, stronger effect = lower value 1.01 | S. cerevisiae deletion strains, locus YDR162C, strain NBP2, stronger effect = lower value 1.01 | S. cerevisiae deletion strains, locus YDR195W, strain ref2 0.953 | S. cerevisiae deletion strains, locus YDR297W, strain sur2, stronger effect = lower value 0.986 | S. cerevisiae deletion strains, locus YDR318W, strain mcm21, stronger effect = lower value 1.03 | S. cerevisiae deletion strains, locus YDR334W, strain swr1, stronger effect = lower value 0.985 | S. cerevisiae deletion strains, locus YDR335W, strain msn5, stronger effect = lower value 0.987 | S. cerevisiae deletion strains, locus YDR388W, stronger effect = lower value 1.02 | S. cerevisiae deletion strains, locus YDR392W, strain spt3, stronger effect = lower value 1.02 | S. cerevisiae deletion strains, locus YDR502C, strain sam2, stronger effect = lower value 1.02 | S. cerevisiae deletion strains, locus YEL003W, strain gim4, stronger effect = lower value 1.01 | S. cerevisiae deletion strains, locus YEL037C, strain rad23, stronger effect = lower value 0.987 | S. cerevisiae deletion strains, locus YEL061C, strain CIN8 (second series), stronger effect = lower value 0.989 | S. cerevisiae deletion strains, locus YEL061C, strain CIN8, stronger effect = lower value 0.998 | S. cerevisiae deletion strains, locus YER015W, strain faa2, stronger effect = lower value 0.994 | S. cerevisiae deletion strains, locus YER016W, strain bim1, stronger effect = lower value 0.999 | S. cerevisiae deletion strains, locus YER110C, stronger effect = lower value 1.04 | S. cerevisiae deletion strains, locus YER111C, strain swi4, stronger effect = lower value 0.98 | S. cerevisiae deletion strains, locus YER155C, strain BEM2 (second series), stronger effect = lower value 1.01 | S. cerevisiae deletion strains, locus YER155C, strain BEM2, stronger effect = lower value 0.99 | S. cerevisiae deletion strains, locus YER167W, strain BCK2, stronger effect = lower value 1 | S. cerevisiae deletion strains, locus YFR010W, strain ubp6, stronger effect = lower value 1.01 | S. cerevisiae deletion strains, locus YGL078C, strain dbp3, stronger effect = lower value 1.03 | S. cerevisiae deletion strains, locus YGL086W, strain mad1, stronger effect = lower value 1 | S. cerevisiae deletion strains, locus YGL167C, strain pmr1, stronger effect = lower value 0.994 | S. cerevisiae deletion strains, locus YGL173C, strain kem1, stronger effect = lower value 0.985 | S. cerevisiae deletion strains, locus YGL227W, strain vid30, stronger effect = lower value 0.983 | S. cerevisiae deletion strains, locus YGL240W, strain doc1, stronger effect = lower value 1.02 | S. cerevisiae deletion strains, locus YGL248W, strain PDE1, stronger effect = lower value 1.01 | S. cerevisiae deletion strains, locus YGL253W, strain hxk2, stronger effect = lower value 0.962 | S. cerevisiae deletion strains, locus YGR078C, strain PAC10, stronger effect = lower value 1.01 | S. cerevisiae deletion strains, locus YGR135W, strain pre9, stronger effect = lower value 1.03 | S. cerevisiae deletion strains, locus YGR229C, strain SMI1, stronger effect = lower value 1 | S. cerevisiae deletion strains, locus YGR252W, strain gcn5, stronger effect = lower value 1.01 | S. cerevisiae deletion strains, locus YHR013C, strain ard1, stronger effect = lower value 0.959 | S. cerevisiae deletion strains, locus YHR027C, strain rpn1, stronger effect = lower value 1 | S. cerevisiae deletion strains, locus YHR030C, strain SLT2, stronger effect = lower value 1.01 | S. cerevisiae deletion strains, locus YHR079C, strain IRE1 (second series), stronger effect = lower value 1.02 | S. cerevisiae deletion strains, locus YHR094C, strain hxt1, stronger effect = lower value 1.02 | S. cerevisiae deletion strains, locus YHR129C, strain ARP1, stronger effect = lower value 0.999 | S. cerevisiae deletion strains, locus YHR142W, strain chs7, stronger effect = lower value 0.972 | S. cerevisiae deletion strains, locus YHR200W, strain rpn10, stronger effect = lower value 1.01 | S. cerevisiae deletion strains, locus YIL066C, strain RNR3, stronger effect = lower value 1.02 | S. cerevisiae deletion strains, locus YIL073C, strain SPO22, stronger effect = lower value 1.08 | S. cerevisiae deletion strains, locus YIL125W, strain kgd1, stronger effect = lower value 1.01 | S. cerevisiae deletion strains, locus YIR030C, strain dcg1, stronger effect = lower value 1.02 | S. cerevisiae deletion strains, locus YJL092W, strain hpr5, stronger effect = lower value 0.997 | S. cerevisiae deletion strains, locus YJL095W, strain BCK1 (second series), stronger effect = lower value 0.983 | S. cerevisiae deletion strains, locus YJL095W, strain BCK1, stronger effect = lower value 1 | S. cerevisiae deletion strains, locus YJL115W, strain asf1, stronger effect = lower value 1 | S. cerevisiae deletion strains, locus YJL129C, strain trk1, stronger effect = lower value 0.959 | S. cerevisiae deletion strains, locus YJL134W, strain LCB3, stronger effect = lower value 0.996 | S. cerevisiae deletion strains, locus YJL154C, strain vps35, stronger effect = lower value 0.991 | S. cerevisiae deletion strains, locus YJL164C, strain tpk1, stronger effect = lower value 0.989 | S. cerevisiae deletion strains, locus YJL166W, strain qcr8, stronger effect = lower value 0.982 | S. cerevisiae deletion strains, locus YJL168C, strain set2, stronger effect = lower value 1.01 | S. cerevisiae deletion strains, locus YJL187C, strain SWE1 (second series), stronger effect = lower value 1.01 | S. cerevisiae deletion strains, locus YKL009W, strain mrt4, stronger effect = lower value 0.962 | S. cerevisiae deletion strains, locus YKL068W, stronger effect = lower value 1.01 | S. cerevisiae deletion strains, locus YKL085W, strain MDH1 (second series), stronger effect = lower value 1 | S. cerevisiae deletion strains, locus YKL085W, strain MDH1, stronger effect = lower value 1 | S. cerevisiae deletion strains, locus YKL160W, strain elf1, stronger effect = lower value 0.991 | S. cerevisiae deletion strains, locus YKL190W, strain CNB1, stronger effect = lower value 0.996 | S. cerevisiae deletion strains, locus YKR001C, strain vps1, stronger effect = lower value 1.01 | S. cerevisiae deletion strains, locus YKR026C, strain gcn3, stronger effect = lower value 0.989 | S. cerevisiae deletion strains, locus YKR091W, strain srl3, stronger effect = lower value 0.986 | S. cerevisiae deletion strains, locus YLL001W, strain dnm1, stronger effect = lower value 0.989 | S. cerevisiae deletion strains, locus YLL026W, stronger effect = lower value 1 | S. cerevisiae deletion strains, locus YLL041C, strain sdh2, stronger effect = lower value 1 | S. cerevisiae deletion strains, locus YLR027C, strain aat2, stronger effect = lower value 0.999 | S. cerevisiae deletion strains, locus YLR039C, strain RIC1, stronger effect = lower value 1.06 | S. cerevisiae deletion strains, locus YLR058C, strain SHM2, stronger effect = lower value 1.02 | S. cerevisiae deletion strains, locus YLR102C, strain apc9, stronger effect = lower value 1.02 | S. cerevisiae deletion strains, locus YLR221C, strain rsa3, stronger effect = lower value 0.993 | S. cerevisiae deletion strains, locus YLR258W, strain gsy2, stronger effect = lower value 0.994 | S. cerevisiae deletion strains, locus YLR262C, strain YPT6 (second series), stronger effect = lower value 0.994 | S. cerevisiae deletion strains, locus YLR262C, strain YPT6, stronger effect = lower value 1.07 | S. cerevisiae deletion strains, locus YLR268W, strain sec22, stronger effect = lower value 1.01 | S. cerevisiae deletion strains, locus YLR320W, strain mms22, stronger effect = lower value 1 | S. cerevisiae deletion strains, locus YLR330W, strain CHS5, stronger effect = lower value 1.01 | S. cerevisiae deletion strains, locus YLR342W, strain FKS1, stronger effect = lower value 0.999 | S. cerevisiae deletion strains, locus YLR357W, strain rsc2, stronger effect = lower value 0.995 | S. cerevisiae deletion strains, locus YLR370C, strain arc18, stronger effect = lower value 0.981 | S. cerevisiae deletion strains, locus YLR371W, strain rom2, stronger effect = lower value 0.954 | S. cerevisiae deletion strains, locus YLR384C, strain iki3, stronger effect = lower value 0.977 | S. cerevisiae deletion strains, locus YLR418C, strain cdc73, stronger effect = lower value 1.02 | S. cerevisiae deletion strains, locus YML016C, strain PPZ1, stronger effect = lower value 1.01 | S. cerevisiae deletion strains, locus YML032C, strain rad52, stronger effect = lower value 1 | S. cerevisiae deletion strains, locus YML120C, strain ndi1, stronger effect = lower value 0.991 | S. cerevisiae deletion strains, locus YML124C, strain tub3, stronger effect = lower value 1.01 | S. cerevisiae deletion strains, locus YMR058W, strain fet3, stronger effect = lower value 0.998 | S. cerevisiae deletion strains, locus YMR078C, strain ctf18, stronger effect = lower value 1.03 | S. cerevisiae deletion strains, locus YMR125W, strain sto1, stronger effect = lower value 0.98 | S. cerevisiae deletion strains, locus YMR129W, stronger effect = lower value 0.989 | S. cerevisiae deletion strains, locus YMR205C, strain PFK2, stronger effect = lower value 0.999 | S. cerevisiae deletion strains, locus YMR223W, strain ubp8, stronger effect = lower value 1.02 | S. cerevisiae deletion strains, locus YMR231W, strain pep5, stronger effect = lower value 0.987 | S. cerevisiae deletion strains, locus YMR307W, strain GAS1, stronger effect = lower value 1.02 | S. cerevisiae deletion strains, locus YNL067W, strain RPL9B, stronger effect = lower value 1.02 | S. cerevisiae deletion strains, locus YNL071W, strain lat1, stronger effect = lower value 0.998 | S. cerevisiae deletion strains, locus YNL128W, strain TEP1, stronger effect = lower value 1.02 | S. cerevisiae deletion strains, locus YNL153C, strain GIM3, stronger effect = lower value 1.01 | S. cerevisiae deletion strains, locus YNL209W, strain ssb2, stronger effect = lower value 1.01 | S. cerevisiae deletion strains, locus YNL233W, strain BNI4, stronger effect = lower value 0.995 | S. cerevisiae deletion strains, locus YNL248C, strain rpa49, stronger effect = lower value 0.964 | S. cerevisiae deletion strains, locus YNL250W, strain rad50, stronger effect = lower value 1.03 | S. cerevisiae deletion strains, locus YNL271C, strain bni1, stronger effect = lower value 1.03 | S. cerevisiae deletion strains, locus YNL298W, strain CLA4, stronger effect = lower value 1.02 | S. cerevisiae deletion strains, locus YNL307C, strain MCK1, stronger effect = lower value 1.03 | S. cerevisiae deletion strains, locus YNL322C, strain KRE1 (second series), stronger effect = lower value 0.988 | S. cerevisiae deletion strains, locus YNR049C, strain mso1, stronger effect = lower value 0.999 | S. cerevisiae deletion strains, locus YNR052C, strain pop2, stronger effect = lower value 1 | S. cerevisiae deletion strains, locus YOL006C, strain TOP1, stronger effect = lower value 1.13 | S. cerevisiae deletion strains, locus YOL012C, strain htz1 0.879 | S. cerevisiae deletion strains, locus YOL147C, strain pex11, stronger effect = lower value 1.01 | S. cerevisiae deletion strains, locus YOR001W, strain rrp6, stronger effect = lower value 1 | S. cerevisiae deletion strains, locus YOR061W, strain CKA2, stronger effect = lower value 1.02 | S. cerevisiae deletion strains, locus YOR069W, strain VPS5, stronger effect = lower value 1 | S. cerevisiae deletion strains, locus YOR070C, strain gyp1, stronger effect = lower value 1 | S. cerevisiae deletion strains, locus YOR080W, strain dia2, stronger effect = lower value 0.983 | S. cerevisiae deletion strains, locus YOR083W, strain WHI5, stronger effect = lower value 0.994 | S. cerevisiae deletion strains, locus YOR106W, strain vam3, stronger effect = lower value 0.996 | S. cerevisiae deletion strains, locus YOR136W, strain idh2, stronger effect = lower value 1.03 | S. cerevisiae deletion strains, locus YOR144C, strain elg1, stronger effect = lower value 1.02 | S. cerevisiae deletion strains, locus YOR184W, strain ser1, stronger effect = lower value 1.03 | S. cerevisiae deletion strains, locus YOR265W, strain rbl2, stronger effect = lower value 1 | S. cerevisiae deletion strains, locus YOR270C, strain vph1, stronger effect = lower value 0.914 | S. cerevisiae deletion strains, locus YOR290C, strain snf2, stronger effect = lower value 0.967 | S. cerevisiae deletion strains, locus YOR316C, strain cot1, stronger effect = lower value 1.02 | S. cerevisiae deletion strains, locus YPL051W, strain arl3, stronger effect = lower value 1 | S. cerevisiae deletion strains, locus YPL078C, strain atp4, stronger effect = lower value 0.986 | S. cerevisiae deletion strains, locus YPL106C, strain sse1, stronger effect = lower value 0.988 | S. cerevisiae deletion strains, locus YPL240C, strain hsp82, stronger effect = lower value 0.983 | S. cerevisiae deletion strains, locus YPR119W, strain clb2, stronger effect = lower value 1.01 | S. cerevisiae deletion strains, locus YPR141C, strain kar3, stronger effect = lower value 1.03 | S. cerevisiae deletion strains, locus YPR163C, strain tif3, stronger effect = lower value 1.03 | S. cerevisiae deletion strains, locus YPR167C, strain met16, stronger effect = lower value 1.02 | S. cerevisiae deletion strains, strain wtn01, stronger effect = lower value 1.02 | S. cerevisiae strains, strain wild type, stronger effect = lower value 1.02
